In PubChem BioAssay (NCATS):
Values joined by “and” are separate entries in the source; they are usually repeats but may differ in a detail not shown here. Identical values can stand only once. Records with an inconclusive call do not appear. Active and inactive are the calls of the source. Unless noted, calls follow the shape of the dose curve; as a rule, active = well fitted curve in the direction sought with a large enough effect; inconclusive = small, poorly fitted or top-dose-only effect, or another doubt; inactive = no such curve, though single readings can be large; an effect the other way counts as inactive or inconclusive.

Columns and labels:
[1] = Cell Viability - N2a (AID 540); details: N2a mouse neuroblastoma cell viability; at 92.2 µM (top of the series);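 also: plate controls were DMSO alone for no effect and tamoxifen control for full effect; nearly all actives have a fitted effect of over 45% in size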
Method in brief: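 CellTiter-Glo ATP luminescence, read 20 min after reagent at room temperature, reported viability following 40 h compound treatment at 37 °C. N2a mouse neuroblastoma cells seeded 1500/well; Hill equation gave AC50.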

[2] = Cellular Toxicity (caspase-3) H-4-II-E (AID 663);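 also: cells exposed to compound for 16 hr before readout; 0% = DMSO basal and 100% = 100 µM tamoxifen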
Method in brief: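 Caspase 3/7 activation measured in H-4-II-E cells in complete culture medium after 16 hr treatment at 37 °C, using luciferase-coupled substrate readout; AC50 values come from Hill-equation fits of normalized concentration-response data.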

[3] = Cellular Toxicity (caspase-3) N2a (AID 665); details: N2a cells, luminescence, normalized: DMSO 0%, 10 µM staurosporine 100%; at 92.2 µM (top of the series);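 also: compound exposure lasted 16 h at 37 °C before readout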
Method in brief: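 Caspase-3/7 activation measured as luminescence from Caspase-Glo reagent (1 h, room temperature) after 16 h compound exposure of mouse N2a cells. AC50 values from Hill-equation concentration-response, scaled between DMSO and 10 uM staurosporine.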

[4] = Cell Viability - LYMP1-002 - Assay at 16 hr (AID 948);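 also: 0% = DMSO alone and full effect = 92 µM tetraoctylammonium bromide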
Method in brief: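 Acute cytotoxicity is scored as a concentration-dependent fall in intracellular ATP in a human lymphoblastoid line (LYMP1-002) after 16 hr compound exposure at 37 C, measured by luciferase luminescence.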

[5] = MultiTox-Fluor Cytotoxicity Assay - LYMP1-002 - Live Cells (AID 955); also: % is scaled to controls: 0 for no effect and ±100 for the full control effect
Method in brief: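 After 16 h compound exposure at 37 C, live LYMP1-002 lymphoblastoid cells (2500/well) were quantified by cleavage of cell-permeant GF-AFC substrate, read at 405/510 nm after 60 min. Concentration-response fitted with Hill equation for AC50.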

[6] = MultiTox-Fluor Cytotoxicity Assay - LYMP1-003 - Dead Cells (AID 961); also: nearly all actives have a fitted effect of over 70% in size
Method in brief: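 LYMP1-003 lymphoblastoid, 2500 cells/well, 5 hr settle then 16 hr cpd at 37 C; MultiTox-Fluor reagent 60 min RT; Ex/Em 485/520 dead-cell signal; norm. DMSO = 0%, 15 uM tetraoctylammonium bromide = 100%; Hill AC50.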

[7] = MultiTox-Fluor Cytotoxicity Assay - LYMP1-003 - Live Cells (AID 962);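 also: 0% = DMSO only and full loss = 92 µM tetraoctylammonium bromide; cytotoxic hits lower the live-cell protease signal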
Method in brief: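 Live-cell protease activity (GF-AFC substrate, 405/510 nm, 60 min at room temperature) after 16 h, 37 C compound exposure of human lymphoblastoid LYMP1-003 cells; concentration-response fitted to the Hill equation for AC50.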

[8] = Cell Viability - LYMP2-003 (AID 965);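 also: cells exposed to compounds for 24 h before reading; 0% = DMSO only and full effect = 92 µM tetraoctylammonium bromide; nearly all actives have a fitted effect of over 50% in size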
Method in brief: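 Acute cytotoxicity is scored as a concentration-dependent drop in intracellular ATP, measured by luciferase luminescence in human lymphoblastoid cells treated for 24 hours at 37 C. AC50 values derive from Hill-equation modelling.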

[9] = Cell Viability - LYMP2-015 (AID 971);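 also: 0% = DMSO only and full effect = 92 µM tetraoctylammonium bromide; nearly all actives have a fitted effect of over 55% in size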
Method in brief: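 Cytotoxicity readout: decrease in intracellular ATP (CellTiter-Glo luminescence) in 2500 LYMP2-015 lymphoblastoid cells/well after 24 h compound exposure at 37 C. Concentration-response data fitted with the standard Hill equation to give AC50.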

[10] = Cell Viability - LYMP2-025 (AID 976);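 also: plate controls were DMSO only for no effect and tetraoctylammonium bromide control for full effect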
Method in brief: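 Cytotoxicity read as loss of intracellular ATP (luciferase luminescence) after 24 h compound treatment at 37 C. Uses LYMP2-025 lymphoblastoid cells in 1536-well format; Hill-equation modelling gives AC50; tetraoctylammonium bromide as positive control.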

[11] = Cell Viability - LYMP2-006 (AID 978);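 also: cells exposed to compound for 24 hours; % is scaled to controls: 0 for no effect and ±100 for the full control effect; nearly all actives have a fitted effect of over 60% in size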
Method in brief: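 Concentration-dependent loss of intracellular ATP in a human lymphoblastoid line after 24 hr treatment at 37 C was measured by CellTiter-Glo luminescence, with AC50 values obtained from standard Hill-equation modelling.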

[12] = Cell Viability - LYMP2-007 (AID 979);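 also: cells exposed to compound for 24 h before reading; 0% = DMSO only and the negative end = 92 µM tetraoctylammonium bromide; nearly all actives have a fitted effect of over 60% in size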
Method in brief: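 AC50 values come from Hill-equation fits of luminescent intracellular ATP (CellTiter-Glo, 30 min, room temperature) following 24 h compound exposure at 37 C. Cells: LYMP2-007 lymphoblastoid line, 2500 per well, in complete culture medium.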

[13] = Cell Viability - LYMP2-008 (AID 980); also: % is scaled to controls: 0 for no effect and ±100 for the full control effect; nearly all actives have a fitted effect of over 60% in size
Method in brief: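 Cytotoxicity determined from ATP-dependent luciferase luminescence (CellTiter-Glo) following 24 h compound exposure of human lymphoblastoid LYMP2-008 cells at 37 C. Concentration-response data fitted to the Hill equation to give AC50.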

[14] = Cell Viability - LYMP2-026 (AID 989); also: % is scaled to controls: 0 for no effect and ±100 for the full control effect; nearly all actives have a fitted effect of over 50% in size
Method in brief: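 Cytotoxicity read as ATP-dependent luminescence (CellTiter-Glo, 30 min room temperature) after 24 h compound treatment at 37 C. LYMP2-026 lymphoblastoid line seeded at 2500 cells/well; AC50 derived by standard Hill equation.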

[15] = Cell Viability - LYMP1-002 - Assay at 24 hr (AID 993); also: % is scaled to controls: 0 for no effect and ±100 for the full control effect
Method in brief: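 qHTS cytotoxicity at 24 h: CellTiter-Glo ATP luminescence in lymphoblastoid line LYMP1-002 incubated with compound at 37 °C. Concentration-response modeled with the Hill equation for AC50; tetraoctylammonium bromide served as positive control.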

[16] = Cell Viability - LYMP1-002 - Assay at 40 hr (AID 994);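 also: 0% = DMSO only and full inhibition = 92 µM tetraoctylammonium bromide; nearly all actives have a fitted effect of over 60% in size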
Method in brief: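 Cytotoxicity was read as loss of cellular ATP (CellTiter-Glo luminescence) after 40 hr compound exposure at 37 C of 2500 LYMP1-002 lymphoblastoid cells per well. Concentration-response data were fitted with the standard Hill equation to give AC50.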

[17] = target: Voltage-gated inwardly rectifying potassium channel KCNH2 (Homo sapiens) (UniProt Q12809); assay: qHTS Assay for Small Molecule Inhibitors of the Human hERG Channel Activity (AID 588834);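 also: U2OS cells transduced with hERG by BacMam; top concentration of the series differs between compounds; % is scaled to controls: 0 for no effect and ±100 for the full control effect; lower thallium flux fluorescence means stronger hERG block; nearly all actives have a fitted effect of over 50% in size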
Method in brief: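 Cells were infected with hERG-BacMam virus for 4 hrs at room temperature, grown overnight, then seeded at 2000/well. After dye loading and roughly 10 min compound treatment, thallium influx was triggered and fluorescence recorded.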

[18] = qHTS assay for small molecule agonists of the antioxidant response element (ARE) signaling pathway measured by Nrf2-dependant transcriptional activity (AID 720636; active = well fitted curve in the direction sought with a large enough effect in the repeat runs; an effect the other way counts as inactive or inconclusive; also: % of control where 0% means no effect)
Method in brief: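 Nrf2-dependent transcription read as ONE-Glo luciferase signal from ARE-luc HepG2 reporter cells after 16 hr compound treatment at 37 C, 5% CO2, in assay medium with 1% dialyzed FBS.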

[19] = qHTS assay for small molecule agonists of the antioxidant response element (ARE) signaling pathway measured by Nrf2-dependant transcriptional activity - cell viability counter screen (AID 720653; active = well fitted curve in the direction sought with a large enough effect in the repeat runs; an effect the other way counts as inactive or inconclusive; also: % is scaled to controls: 0 for no effect and ±100 for the full control effect); details: ARE-bla HepG2 viability, CellTiter-Glo ATP luminescence, 16 h; stronger effect = lower value
Method in brief: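 ARE-bla HepG2 cells (2,000/well) rested 5 hrs at 37C/5% CO2, then exposed to compounds in DMSO for 16 hrs. Viability was read in the same wells as intracellular ATP by luminescence, 30 min at room temperature after reagent addition.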

[20] = qHTS assay for cell viability of the p53RE-bla HCT-116 cell line (AID 743292); also: % is scaled to controls: 0 for no effect and ±100 for the full control effect; nearly all actives have a fitted effect of over 55% in size
Method in brief: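 ATP-based luminescent viability (CellTiter-Glo, 30 min RT) after 16 h compound treatment at 37 C of p53RE-bla HCT-116 cells, seeded at 4,000 cells/well and rested 5 h before dosing.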

Sequence of Voltage-gated inwardly rectifying potassium channel KCNH2 (Homo sapiens) (Q12809 whole entry, looked up): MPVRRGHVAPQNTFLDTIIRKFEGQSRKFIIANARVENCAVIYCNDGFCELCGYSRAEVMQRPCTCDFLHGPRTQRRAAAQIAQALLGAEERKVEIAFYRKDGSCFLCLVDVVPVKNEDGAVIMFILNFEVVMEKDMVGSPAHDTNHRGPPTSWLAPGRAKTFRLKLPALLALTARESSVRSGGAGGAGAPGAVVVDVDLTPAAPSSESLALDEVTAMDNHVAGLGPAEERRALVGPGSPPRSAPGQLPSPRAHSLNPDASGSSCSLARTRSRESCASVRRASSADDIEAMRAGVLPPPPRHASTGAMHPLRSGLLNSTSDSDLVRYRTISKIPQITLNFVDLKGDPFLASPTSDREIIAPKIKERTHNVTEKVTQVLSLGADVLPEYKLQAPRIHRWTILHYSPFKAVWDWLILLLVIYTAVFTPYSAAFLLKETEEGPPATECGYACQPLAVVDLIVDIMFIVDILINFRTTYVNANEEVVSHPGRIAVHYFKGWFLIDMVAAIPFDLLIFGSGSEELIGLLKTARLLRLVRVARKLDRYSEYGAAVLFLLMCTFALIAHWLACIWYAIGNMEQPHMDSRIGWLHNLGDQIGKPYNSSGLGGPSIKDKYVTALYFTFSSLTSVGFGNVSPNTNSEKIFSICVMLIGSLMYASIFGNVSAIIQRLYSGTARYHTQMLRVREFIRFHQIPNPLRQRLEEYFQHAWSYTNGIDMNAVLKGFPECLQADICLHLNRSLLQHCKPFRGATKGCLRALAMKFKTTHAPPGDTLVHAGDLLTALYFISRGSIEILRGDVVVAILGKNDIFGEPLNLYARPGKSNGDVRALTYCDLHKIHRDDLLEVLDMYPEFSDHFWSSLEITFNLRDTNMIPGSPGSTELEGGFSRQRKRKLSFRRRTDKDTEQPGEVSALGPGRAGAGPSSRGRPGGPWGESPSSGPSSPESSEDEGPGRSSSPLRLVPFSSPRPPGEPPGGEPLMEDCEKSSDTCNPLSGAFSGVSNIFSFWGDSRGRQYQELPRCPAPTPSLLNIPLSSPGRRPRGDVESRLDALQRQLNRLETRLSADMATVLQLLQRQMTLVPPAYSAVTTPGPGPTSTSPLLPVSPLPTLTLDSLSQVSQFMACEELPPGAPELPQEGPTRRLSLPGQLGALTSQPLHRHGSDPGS

Clc1nc(Cl)nc(Cl)n1
inactive: activity change, negative = cytotoxicity [1] -4.85% | outcome [2] | caspase-3 activation [3] 1.31% | Potency [4] | outcome [5] | Potency [6] | Potency [7] | Potency [8] | Potency [9] | Potency [10] | Potency [11] | Potency [12] | Potency [13] | Potency [14] | Potency [15] | Potency [16] | Potency [17] | outcome [18] | max response [19] -4.92% and -7.17% | Potency [20]

ClC(Cl)=C(Cl)C(Cl)=C(Cl)Cl
inactive: activity change, negative = cytotoxicity [1] -4.4% | outcome [2] | caspase-3 activation [3] -2.34% | Potency [4] | outcome [5] | Potency [6] | Potency [7] | Potency [8] | Potency [9] | Potency [10] | Potency [11] | Potency [12] | Potency [13] | Potency [14] | Potency [15] | Potency [16] | Potency [17] | outcome [18] | max response [19] 5.78% and -15% | Potency [20]

Oc1ccc(Cl)cc1Cl
inactive: activity change, negative = cytotoxicity [1] -5.05% | outcome [2] | caspase-3 activation [3] -0.627% | Potency [4] | outcome [5] | Potency [6] | Potency [7] | Potency [8] | Potency [9] | Potency [10] | Potency [11] | Potency [12] | Potency [13] | Potency [14] | Potency [15] | Potency [16] | Potency [17] | outcome [18] | max response [19] -19.8% and -1.01% | Potency [20]

CCC[CH2][Sn]([Cl])([Cl])[Cl]
inactive: activity change, negative = cytotoxicity [1] 12.4% | outcome [2] | caspase-3 activation [3] 0.958% | Potency [4] | outcome [5] | Potency [6] | Potency [7] | Potency [8] | Potency [9] | Potency [10] | Potency [11] | Potency [12] | Potency [13] | Potency [14] | Potency [15] | Potency [16] | Potency [17] | outcome [18] | max response [19] -3.93% and 8.73% | Potency [20]

C=CC1CC=CCC1 (stereo not given)
inactive: activity change, negative = cytotoxicity [1] 0.971% | outcome [2] | caspase-3 activation [3] -0.281% | Potency [4] | outcome [5] | Potency [6] | Potency [7] | Potency [8] | Potency [9] | Potency [10] | Potency [11] | Potency [12] | Potency [13] | Potency [14] | Potency [15] | Potency [16] | Potency [17] | outcome [18] | max response [19] 1.14% and 1.26% | Potency [20]

CCOc1ccc(N)cc1
inactive: activity change, negative = cytotoxicity [1] -4.95% | outcome [2] | caspase-3 activation [3] 6.79% | Potency [4] | outcome [5] | Potency [6] | Potency [7] | Potency [8] | Potency [9] | Potency [10] | Potency [11] | Potency [12] | Potency [13] | Potency [14] | Potency [15] | Potency [16] | Potency [17] | outcome [18] | max response [19] 1.12% | Potency [20]

O=[N+]([O-])c1cccc2ccccc12
inactive: activity change, negative = cytotoxicity [1] 2.46% | outcome [2] | caspase-3 activation [3] -0.0738% | Potency [4] | outcome [5] | Potency [6] | Potency [7] | Potency [8] | Potency [9] | Potency [10] | Potency [11] | Potency [12] | Potency [13] | Potency [14] | Potency [15] | Potency [16] | Potency [17] | outcome [18] | max response [19] 8.97% and -15.3% | Potency [20]

Nc1ccc(Br)cc1
inactive: activity change, negative = cytotoxicity [1] -2.5% | outcome [2] | caspase-3 activation [3] 0.277% | Potency [4] | outcome [5] | Potency [6] | Potency [7] | Potency [8] | Potency [9] | Potency [10] | Potency [11] | Potency [12] | Potency [13] | Potency [14] | Potency [15] | Potency [16] | Potency [17] | outcome [18] | max response [19] -4.77% | Potency [20]
